# Data taken from PubChem BioAssay (Tox21).
# Records with an inconclusive call do not appear. Entries that show only a call come without a potency. The source holds several records for some structures; these can differ, active in one and inactive in another. Unmarked numbers belong to inactive results. Active and inactive are the calls of the source. Unless noted, calls follow the shape of the dose curve; as a rule, active = well fitted curve in the direction sought with a large enough effect in the repeat runs; inconclusive = weak or mixed curves; inactive = no such curve, though single readings can be large; an effect the other way counts as inactive or inconclusive.
# What was measured:
# [1] = qHTS assay to identify small molecule antagonists of the thyroid receptor (TR) signaling pathway - cell viability counter screen (AID 743064); also: nearly all actives have a fitted effect of over 50% in size; also: potency is read from the fitted curve at half-maximal effect
# Method in brief: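 Fluorescence from CellTiter-Fluor, added after 23.5 h exposure at 37 °C, reported viability of GH3.TRE-Luc cells co-treated with compound and 1 nM T3. Measured in the same wells as the luciferase TR readout.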
# [2] = qHTS assay to identify small molecule antagonists of the thyroid receptor (TR) signaling pathway (AID 743065); also: series mostly up to about 70 µM; nearly all actives have a fitted effect of over 55% in size
# Method in brief: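 GH3.TRE-Luc rat pituitary cells carrying two TR response elements driving luciferase were plated for 4 h, given compound plus 1 nM T3 (final), and incubated 23.5 h at 37 C. ONE-Glo luminescence measured reporter inhibition; CellTiter-Fluor fluorescence tracked cytotoxicity.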
# [3] = tested on: thyroid hormone receptor (rat, GH3 cells); experiment: qHTS assay to identify small molecule agonists of the thyroid receptor (TR) signaling pathway (AID 743066; calls by dose curve)
# [4] = target: Estrogen receptor (Homo sapiens) (UniProt P03372); experiment: qHTS assay to identify small molecule antagonists of the estrogen receptor alpha (ER-alpha) signaling pathway (AID 743069; active = well fitted curve in the direction sought with a large enough effect in the signal ratio in the repeat runs, not every such curve was filed as active; the % refers to the signal ratio)
# Method in brief: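 Screening used a UAS-driven beta-lactamase reporter integrated into HEK293 cells expressing ER-alpha, stimulated with 17beta-estradiol alongside test compounds over 18 hr at 37C; signal came from LiveBLAzer B/G FRET fluorescence.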
# [5] = qHTS assay to identify small molecule antagonists of the estrogen receptor alpha (ER-alpha) signaling pathway - cell viability counter screen (AID 743074; calls by dose curve; also: nearly all actives have a fitted effect of over 45% in size)
# [6] = target: Estrogen receptor (Homo sapiens) (UniProt P03372); experiment: qHTS assay to identify small molecule agonists of the estrogen receptor alpha (ER-alpha) signaling pathway (AID 743075; calls by dose curve)
# [7] = target: Estrogen receptor (Homo sapiens) (UniProt P03372); experiment: qHTS assay to identify small molecule agonists of the estrogen receptor alpha (ER-alpha) signaling pathway using the BG1 cell line (AID 743079); also: nearly all actives have a fitted effect of over 20% in size; also: potency is read from the fitted curve at half-maximal effect
# [8] = qHTS assay to identify small molecule antagonists of the estrogen receptor alpha (ER-alpha) signaling pathway using the BG1 cell line (AID 743080; calls by dose curve;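 also: BG1 cells stimulated with 17beta-estradiol alongside compound; series mostly up to about 70 µM; nearly all actives have a fitted effect of over 25% in size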)
# Method in brief: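 Seeding, 24 h rest, compound transfer from DMSO, 17beta-estradiol addition, 21.5 h incubation, CellTiter-Fluor (30 min, 37 C), then ONE-Glo (30 min, room temperature): this sequence was run on BG1-Luc-4E2 reporter cells.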
# [9] = qHTS assay to identify small molecule antagonists of the estrogen receptor alpha (ER-alpha) signaling pathway using the BG1 cell line - cell viability counter screen (AID 743081);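 also: compound given together with 17beta-estradiol as the ER stimulus; nearly all actives have a fitted effect of over 45% in size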; also: potency is read from the fitted curve at half-maximal effect; as to activity change, negative = cytotoxicity: series mostly up to about 70 µM
# Aromatase (Homo sapiens) = Aromatase (Homo sapiens) (UniProt P11511); experiment: qHTS assay to identify aromatase inhibitors (AID 743083); also: series mostly up to about 70 µM; nearly all actives have a fitted effect of over 55% in size
# [10] = qHTS assay to identify aromatase inhibitors - cell viability counter screen (AID 743084);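 also: cells stimulated with testosterone during compound exposure; nearly all actives have a fitted effect of over 55% in size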; also: potency is read from the fitted curve at half-maximal effect
# [11] = target: Aryl hydrocarbon receptor (Homo sapiens) (UniProt P35869); experiment: qHTS assay to identify small molecule that activate the aryl hydrocarbon receptor (AhR) signaling pathway (AID 743085);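 also: HG2L7.5c1 human HepG2 liver cells with stably integrated DRE-driven firefly reporter; series mostly up to about 70 µM; nearly all actives have a fitted effect of over 15% in size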
# Method in brief: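 Cell line HG2L7.5c1 (human hepatoma, 20× DRE-luc). Plated, 5 h 37C, compound/DMSO added, 24 h 37C. CellTiter-Fluor 30 min 37C → fluorescence; then ONE-Glo 30 min RT → luminescence.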
# [12] = qHTS assay to identify small molecule that activate the aryl hydrocarbon receptor (AhR) signaling pathway - cell viability counter screen (AID 743086); also: nearly all actives have a fitted effect of over 45% in size; also: potency is read from the fitted curve at half-maximal effect;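 as to viability change, negative = cytotoxic: HepG2 liver cells carrying the AhR DRE luciferase reporter; series mostly up to about 70 µM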
# Method in brief: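 HepG2-AhR-luc (HG2L7.5c1) cells, 4000/well, were preincubated 5 h at 37C, exposed to compound in qHTS format for 24 hr at 37C, then given CellTiter-Fluor for 30 min; viability was read as fluorescence in the reporter wells.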
# [13] = target: Peroxisome proliferator-activated receptor gamma (Homo sapiens) (UniProt P37231); experiment: qHTS assay to identify small molecule agonists of the peroxisome proliferator-activated receptor gamma (PPARg) signaling pathway (AID 743094; active = well fitted activation curve with a large enough effect in the signal ratio in the repeat runs, not every such curve was filed as active; the % refers to the signal ratio)
# Method in brief: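 Agonism was assessed in a beta-lactamase reporter system, HEK293H cells with a stably integrated UAS-bla construct under PPARg control; the 17 h treatment at 37C preceded a 1 h room-temperature FRET substrate read.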
# [14] = qHTS assay to identify small molecule antagonists of the peroxisome proliferator-activated receptor gamma (PPARg) signaling pathway - cell viability counter screen (AID 743194); also: nearly all actives have a fitted effect of over 55% in size
# Method in brief: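 PPARg-UAS-bla HEK293H cells were plated, rested 5 h at 37 C, then treated with compounds plus rosiglitazone (50 nM final) for 17 h at 37 C; viability was then read by CellTiter-Glo luminescence after 30 min at room temperature.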
# [15] = qHTS assay for small molecule agonists of the antioxidant response element (ARE) signaling pathway (AID 743202; active = well fitted activation curve with a large enough effect in the signal ratio in the repeat runs, not every such curve was filed as active; the % refers to the signal ratio)
# Method in brief: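 Steps: seed ARE-bla HepG2 cells (2,000/well); incubate 5 h at 37 C; add compounds by pin tool; incubate 16 h at 37 C; add FRET substrate; read fluorescence after 2 h at RT.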
# [16] = qHTS assay for small molecule agonists of the antioxidant response element (ARE) signaling pathway - cell viability counter screen (AID 743203; calls by dose curve; also: nearly all actives have a fitted effect of over 55% in size)
# Method in brief: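 ATP content via CellTiter-Glo luminescence served as the viability measure. Cells: ARE-bla HepG2, 2,000 per well. Exposure: 16 hrs, 37C/5% CO2.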
# [17] = qHTS assay for small molecule activators of the heat shock response signaling pathway (AID 743210; active = well fitted activation curve with a large enough effect in the signal ratio in the repeat runs, with a control signal flat, not every such curve was filed as active; the % refers to the signal ratio;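 also: HeLa cells with beta-lactamase reporter driven by heat shock elements; series mostly up to about 63 µM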)
# Method in brief: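 Activation of heat shock element-controlled beta-lactamase expression is measured in HeLa cells by LiveBLAzer FRET fluorescence, with compound exposure lasting 5 h at 37 C and substrate loading 2.5 h at room temperature.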
# [18] = target: Peroxisome proliferator-activated receptor gamma (Homo sapiens) (UniProt P37231); experiment: qHTS assay to identify small molecule antagonists of the peroxisome proliferator-activated receptor gamma (PPARg) signaling pathway (AID 743191; calls by dose curve; also: series mostly up to about 63 µM; nearly all actives have a fitted effect of over 30% in size)
# Method in brief: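 GeneBLAzer PPARg UAS-bla HEK293H cells carrying a UAS-driven beta-lactamase reporter were plated at 3000 cells/well, preincubated 5 h at 37C, then given compound for 17 h at 37C; LiveBLAzer B/G FRET substrate was read after 1 h at room temperature.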
# [19] = qHTS assay for small molecule activators of the heat shock response signaling pathway - cell viability counter screen (AID 743209); also: nearly all actives have a fitted effect of over 50% in size
# Method in brief: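 Compounds dissolved in DMSO were added to overnight-plated HSE-bla HeLa cells and left 5 h at 37 C. Cell viability was quantified by luminescence using CellTiter-Glo.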
# Peroxisome proliferator-activated receptor gamma (Homo sapiens), sequence (P37231 whole entry, looked up): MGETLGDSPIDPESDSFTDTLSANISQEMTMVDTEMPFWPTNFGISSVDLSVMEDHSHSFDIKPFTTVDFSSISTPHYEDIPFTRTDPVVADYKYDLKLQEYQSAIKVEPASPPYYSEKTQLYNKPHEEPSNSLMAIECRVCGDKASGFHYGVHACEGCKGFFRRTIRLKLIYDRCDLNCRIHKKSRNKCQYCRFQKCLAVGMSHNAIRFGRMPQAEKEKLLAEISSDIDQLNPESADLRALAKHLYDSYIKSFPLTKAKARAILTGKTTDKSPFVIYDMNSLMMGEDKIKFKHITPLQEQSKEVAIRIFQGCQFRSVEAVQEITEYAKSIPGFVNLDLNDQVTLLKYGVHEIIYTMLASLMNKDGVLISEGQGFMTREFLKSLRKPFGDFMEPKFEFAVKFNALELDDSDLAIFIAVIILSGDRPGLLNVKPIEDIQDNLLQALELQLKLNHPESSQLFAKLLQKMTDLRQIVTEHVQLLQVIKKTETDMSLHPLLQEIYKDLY
# Aryl hydrocarbon receptor (Homo sapiens), sequence (P35869 whole entry, looked up): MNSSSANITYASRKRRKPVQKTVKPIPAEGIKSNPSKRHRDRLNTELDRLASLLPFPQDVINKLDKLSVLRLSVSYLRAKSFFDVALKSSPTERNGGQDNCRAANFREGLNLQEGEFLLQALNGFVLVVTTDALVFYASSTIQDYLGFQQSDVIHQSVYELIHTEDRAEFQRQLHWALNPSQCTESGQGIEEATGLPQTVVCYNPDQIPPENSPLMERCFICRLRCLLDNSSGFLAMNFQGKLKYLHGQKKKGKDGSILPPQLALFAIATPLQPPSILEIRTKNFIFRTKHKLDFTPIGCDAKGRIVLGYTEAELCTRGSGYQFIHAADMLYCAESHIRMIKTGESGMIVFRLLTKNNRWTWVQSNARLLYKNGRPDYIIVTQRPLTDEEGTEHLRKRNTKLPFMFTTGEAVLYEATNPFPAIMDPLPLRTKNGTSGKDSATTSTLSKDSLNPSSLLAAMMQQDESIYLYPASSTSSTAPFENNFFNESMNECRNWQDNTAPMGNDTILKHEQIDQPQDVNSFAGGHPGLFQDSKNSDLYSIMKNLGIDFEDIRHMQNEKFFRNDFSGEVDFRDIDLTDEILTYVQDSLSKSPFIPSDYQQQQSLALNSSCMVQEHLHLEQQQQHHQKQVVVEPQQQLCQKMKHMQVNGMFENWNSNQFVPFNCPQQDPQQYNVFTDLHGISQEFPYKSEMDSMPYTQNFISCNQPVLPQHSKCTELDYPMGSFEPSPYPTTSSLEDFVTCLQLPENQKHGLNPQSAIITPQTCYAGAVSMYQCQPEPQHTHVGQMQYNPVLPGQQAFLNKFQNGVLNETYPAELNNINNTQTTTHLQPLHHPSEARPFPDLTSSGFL
# Aromatase (Homo sapiens), sequence (P11511 whole entry, looked up): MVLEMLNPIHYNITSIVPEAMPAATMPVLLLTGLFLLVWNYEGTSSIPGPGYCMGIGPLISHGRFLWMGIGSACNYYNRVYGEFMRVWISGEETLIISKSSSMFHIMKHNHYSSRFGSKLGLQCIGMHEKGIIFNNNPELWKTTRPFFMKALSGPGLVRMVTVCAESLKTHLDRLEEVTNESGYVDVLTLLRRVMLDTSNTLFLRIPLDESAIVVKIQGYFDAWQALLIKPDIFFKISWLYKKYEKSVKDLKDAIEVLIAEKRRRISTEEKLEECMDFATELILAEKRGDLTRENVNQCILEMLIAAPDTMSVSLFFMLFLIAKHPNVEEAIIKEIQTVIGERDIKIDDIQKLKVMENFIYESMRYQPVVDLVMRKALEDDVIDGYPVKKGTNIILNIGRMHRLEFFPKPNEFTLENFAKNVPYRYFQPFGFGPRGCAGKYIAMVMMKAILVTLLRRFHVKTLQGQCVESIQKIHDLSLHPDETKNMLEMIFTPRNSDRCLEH
# Estrogen receptor (Homo sapiens), sequence (P03372 whole entry, looked up): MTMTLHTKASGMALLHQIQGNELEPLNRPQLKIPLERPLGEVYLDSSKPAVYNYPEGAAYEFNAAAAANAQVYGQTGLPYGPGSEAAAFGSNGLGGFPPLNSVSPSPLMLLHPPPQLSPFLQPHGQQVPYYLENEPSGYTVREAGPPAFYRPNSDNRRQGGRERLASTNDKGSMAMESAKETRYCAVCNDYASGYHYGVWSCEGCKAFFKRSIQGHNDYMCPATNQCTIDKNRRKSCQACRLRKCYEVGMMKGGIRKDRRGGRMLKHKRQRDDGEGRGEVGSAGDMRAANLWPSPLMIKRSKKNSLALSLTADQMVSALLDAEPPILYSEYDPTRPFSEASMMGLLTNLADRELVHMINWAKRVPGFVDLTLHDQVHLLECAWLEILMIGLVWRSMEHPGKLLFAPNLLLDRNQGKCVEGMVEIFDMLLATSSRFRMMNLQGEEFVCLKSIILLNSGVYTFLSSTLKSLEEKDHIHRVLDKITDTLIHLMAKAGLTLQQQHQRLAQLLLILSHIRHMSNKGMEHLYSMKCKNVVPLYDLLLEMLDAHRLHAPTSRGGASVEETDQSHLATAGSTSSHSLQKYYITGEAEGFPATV
smiles,measurement,setting,value
Cn1nnc2c(C(N)=O)ncn2c1=O,Potency,[1],inactive
same,Potency,[2],inactive
same,outcome,[3],inactive
same,outcome,[4],inactive
same,outcome,[5],inactive
same,Potency,[6],inactive
same,Potency,[7],inactive
same,outcome,[8],inactive
same,Potency,[9],inactive
same,outcome,Aromatase (Homo sapiens),inactive
same,Potency,[10],inactive
same,Potency,[11],inactive
same,Potency,[12],inactive
same,Potency,[13],inactive
same,outcome,[14],inactive
same,Potency,[15],inactive
same,outcome,[16],inactive
same,outcome,[17],inactive
CCCCCCCCCCOC(C)=O,Potency,[1],inactive
same,Potency,[2],inactive
same,outcome,[3],inactive
same,outcome,[4],inactive
same,outcome,[5],inactive
same,Potency,[6],inactive
same,Potency,[7],61.1 µM (active)
same,outcome,[8],inactive
same,Potency,[9],inactive
same,outcome,Aromatase (Homo sapiens),inactive
same,Potency,[10],inactive
same,Potency,[11],inactive
same,Potency,[12],inactive
same,Potency,[13],inactive
same,outcome,[18],inactive
same,outcome,[14],inactive
same,outcome,[16],inactive
same,Potency,[19],inactive
same,outcome,[17],inactive
O=S(=O)(O)c1ccc2c(N=Nc3ccc(S(=O)(=O)O)c4ccccc34)c(O)c(S(=O)(=O)O)cc2c1,Potency,[1],21.1 µM (active)
same,"activity change, negative = cytotoxic",[1],-5.75% [at 8.44 µM]
same,"activity, negative = inhibition",[2],-4.92% [at 8.44 µM]
same,outcome,[3],inactive
same,outcome,[5],inactive
same,Potency,[9],9.44 µM (active)
same,"activity, negative = inhibition",Aromatase (Homo sapiens),-13.1% [at 8.47 µM]
same,Potency,[10],18.8 µM (active)
same,Potency,[11],inactive
same,Potency,[12],13.3 µM (active)
same,"viability change, negative = cytotoxic",[12],-5.27% [at 8.47 µM]
same,Potency,[13],inactive
same,"ratio activity, negative = inhibition",[18],-16.6% [at 5.95 µM]
same,"activity change, negative = cytotoxicity",[14],-3.57% [at 5.95 µM]
same,activation,[15],7.21% [at 8.36 µM]
same,"viability change, negative = cytotoxic",[16],-0.964% [at 8.36 µM]
same,activation,[17],-0.859% [at 5.95 µM]
CCCCCCCCCOC(=O)c1ccccc1C(=O)OCCCCCCCCC,Potency,[1],inactive
same,Potency,[2],inactive
same,outcome,[3],inactive
same,outcome,[4],inactive
same,outcome,[5],inactive
same,Potency,[6],inactive
same,Potency,[7],inactive
same,outcome,[8],inactive
same,Potency,[9],inactive
same,outcome,Aromatase (Homo sapiens),inactive
same,Potency,[10],inactive
same,Potency,[11],inactive
same,Potency,[12],inactive
same,Potency,[13],inactive
same,outcome,[14],inactive
same,outcome,[16],inactive
same,Potency,[19],inactive
same,outcome,[17],inactive
CC(S)C(C)S (stereo not drawn),Potency,[1],inactive
same,Potency,[2],inactive
same,outcome,[3],inactive
same,outcome,[4],inactive
same,outcome,[5],inactive
same,Potency,[6],inactive
same,Potency,[7],inactive
same,outcome,[8],inactive
same,Potency,[9],inactive
same,outcome,Aromatase (Homo sapiens),inactive
same,Potency,[10],inactive
same,Potency,[11],inactive
same,Potency,[12],inactive
same,Potency,[13],inactive
same,outcome,[18],inactive
same,outcome,[14],inactive
same,Potency,[15],inactive
same,outcome,[16],inactive
same,Potency,[19],inactive
same,outcome,[17],inactive
O=C[O][Al]([O]C=O)[O]C=O,Potency,[1],inactive
same,Potency,[2],inactive
same,outcome,[3],inactive
same,outcome,[4],inactive
same,outcome,[5],inactive
same,Potency,[6],inactive
same,Potency,[7],inactive
same,outcome,[8],inactive
same,Potency,[9],inactive
same,outcome,Aromatase (Homo sapiens),inactive
same,Potency,[10],inactive
same,Potency,[11],inactive
same,Potency,[12],inactive
same,outcome,[14],inactive
same,outcome,[16],inactive
same,outcome,[17],inactive
CCOC(=O)CC1(C)OCC(C)O1 (stereo not drawn),Potency,[1],inactive
same,Potency,[2],inactive
same,outcome,[3],inactive
same,outcome,[4],inactive
same,outcome,[5],inactive
same,Potency,[6],inactive
same,Potency,[7],inactive
same,outcome,[8],inactive
same,Potency,[9],inactive
same,outcome,Aromatase (Homo sapiens),inactive
same,Potency,[10],inactive
same,Potency,[11],inactive
same,Potency,[12],inactive
same,Potency,[13],inactive
same,outcome,[14],inactive
same,Potency,[15],inactive
same,outcome,[16],inactive
same,Potency,[19],inactive
same,outcome,[17],inactive
CN(C)CCOC(=O)C(c1ccccc1)C1(O)CCCC1 (stereo not drawn),Potency,[1],inactive
same,Potency,[2],inactive
same,outcome,[3],inactive
same,outcome,[4],inactive
same,outcome,[5],inactive
same,Potency,[6],inactive
same,Potency,[7],inactive
same,outcome,[8],inactive
same,Potency,[9],inactive
same,outcome,Aromatase (Homo sapiens),inactive
same,Potency,[10],inactive
same,Potency,[11],inactive
same,Potency,[12],inactive
same,Potency,[13],inactive
same,outcome,[14],inactive
same,Potency,[15],inactive
same,outcome,[16],inactive
same,Potency,[19],inactive
same,outcome,[17],inactive
OCC1CCC(CO)CC1 (stereo not drawn),Potency,[1],inactive
same,Potency,[2],inactive
same,outcome,[3],inactive
same,outcome,[4],inactive
same,outcome,[5],inactive
same,Potency,[6],inactive
same,Potency,[7],inactive
same,outcome,[8],inactive
same,Potency,[9],inactive
same,outcome,Aromatase (Homo sapiens),inactive
same,Potency,[10],inactive
same,Potency,[12],inactive
same,Potency,[13],inactive
same,outcome,[14],inactive
same,Potency,[15],inactive
same,outcome,[16],inactive
same,Potency,[19],inactive
same,outcome,[17],inactive
C=CCCCCCCCCC(=O)OCCCC,Potency,[1],inactive
same,Potency,[2],inactive
same,outcome,[3],inactive
same,outcome,[4],inactive
same,outcome,[5],inactive
same,Potency,[6],inactive
same,Potency,[7],inactive
same,outcome,[8],inactive
same,Potency,[9],inactive
same,outcome,Aromatase (Homo sapiens),inactive
same,Potency,[10],inactive
same,Potency,[12],inactive
same,outcome,[14],inactive
same,outcome,[16],inactive
same,Potency,[19],inactive
CN(C)CCCCl,Potency,[1],inactive
same,Potency,[2],inactive
same,outcome,[3],inactive
same,outcome,[4],inactive
same,outcome,[5],inactive
same,Potency,[6],inactive
same,outcome,[8],inactive
same,Potency,[9],inactive
same,outcome,Aromatase (Homo sapiens),inactive
same,Potency,[10],inactive
same,Potency,[12],inactive
same,outcome,[14],inactive
same,Potency,[15],inactive
same,outcome,[16],inactive
same,Potency,[19],inactive
same,outcome,[17],inactive
O=C(O)c1cc2ccccc2nc1C(=O)O,Potency,[1],inactive
same,Potency,[2],inactive
same,outcome,[3],inactive
same,outcome,[4],inactive
same,outcome,[5],inactive
same,Potency,[6],inactive
same,outcome,[8],inactive
same,Potency,[9],inactive
same,outcome,Aromatase (Homo sapiens),inactive
same,Potency,[10],inactive
same,Potency,[11],inactive
same,Potency,[12],inactive
same,Potency,[13],inactive
same,outcome,[18],inactive
same,outcome,[14],inactive
same,Potency,[15],inactive
same,outcome,[16],inactive
same,Potency,[19],inactive
same,outcome,[17],inactive
C=CC/C=C/C,Potency,[1],inactive
same,Potency,[2],inactive
same,outcome,[3],inactive
same,outcome,[4],inactive
same,outcome,[5],inactive
same,Potency,[6],inactive
same,outcome,[8],inactive
same,Potency,[9],inactive
same,outcome,Aromatase (Homo sapiens),inactive
same,Potency,[10],inactive
same,Potency,[11],inactive
same,Potency,[12],inactive
same,Potency,[13],inactive
same,outcome,[14],inactive
same,Potency,[15],inactive
same,outcome,[16],inactive
same,outcome,[17],inactive
C=CCCCC,Potency,[1],inactive
same,Potency,[2],inactive
same,outcome,[3],inactive
same,outcome,[4],inactive
same,outcome,[5],inactive
same,Potency,[6],inactive
same,outcome,[8],inactive
same,Potency,[9],inactive
same,outcome,Aromatase (Homo sapiens),inactive
same,Potency,[10],inactive
same,Potency,[11],inactive
same,Potency,[12],inactive
same,outcome,[18],inactive
same,outcome,[14],inactive
same,outcome,[16],inactive
same,Potency,[19],inactive
same,outcome,[17],inactive
